Results reported in PMC7862700, “An all-to-all approach to the identification of sequence-specific readers for epigenetic DNA modifications on cytosine”.

What was measured:
Experiment in all cases: DAPPL (digital affinity profiling via proximity ligation, sequencing); 10 mM Tris-HCl pH 7.5, 50 mM NaCl, 1 mM DTT, 4% glycerol, room temperature, 30 min; GST-TFs on glutathione beads, 16-mer random dsDNA library, 0.1% formaldehyde crosslink after washing; high values mean tight binding
HSF1 = HSF1 (Homo sapiens, UniProt Q00613 1-529); conditions: protein: recombinant; tags: N-terminal GST; chain copies: 3; dsDNA, one strand shown
In short: (§1)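 Binding signal is each hexamer's read frequency for a factor divided by its frequency in the tag-only sample. The factors were GST-fused human transcription factors from yeast, captured on glutathione beads, DNA-barcoded and pooled with that sample. Pools were incubated with 200 nmole of a random double-stranded 16-mer DNA library in Tris/NaCl/DTT/glycerol buffer at room temperature for 30 min, then washed, crosslinked with 0.1% formaldehyde, proximity-ligated with BsaI/T4 ligase (1 h, 37 °C), PCR-amplified and sequenced on an Illumina NextSeq500.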

ETV2 = target: T1, ETV2 (Homo sapiens, UniProt O00321 1-342); conditions: protein: recombinant; tags: N-terminal GST; dsDNA, one strand shown
T1 sequence: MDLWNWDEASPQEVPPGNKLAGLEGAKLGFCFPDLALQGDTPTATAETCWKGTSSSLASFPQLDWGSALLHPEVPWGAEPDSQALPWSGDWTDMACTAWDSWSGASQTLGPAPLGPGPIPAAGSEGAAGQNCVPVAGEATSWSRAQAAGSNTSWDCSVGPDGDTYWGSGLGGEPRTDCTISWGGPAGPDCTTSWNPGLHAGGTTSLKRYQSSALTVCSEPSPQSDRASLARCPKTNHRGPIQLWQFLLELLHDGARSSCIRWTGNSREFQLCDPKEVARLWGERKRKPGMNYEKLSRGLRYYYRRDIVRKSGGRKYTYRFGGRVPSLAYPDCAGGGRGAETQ
In short: as §1

SPDEF = target: T2, SPDEF (Homo sapiens, UniProt O95238 1-335); conditions: protein: recombinant; tags: N-terminal GST; dsDNA, one strand shown
T2 sequence: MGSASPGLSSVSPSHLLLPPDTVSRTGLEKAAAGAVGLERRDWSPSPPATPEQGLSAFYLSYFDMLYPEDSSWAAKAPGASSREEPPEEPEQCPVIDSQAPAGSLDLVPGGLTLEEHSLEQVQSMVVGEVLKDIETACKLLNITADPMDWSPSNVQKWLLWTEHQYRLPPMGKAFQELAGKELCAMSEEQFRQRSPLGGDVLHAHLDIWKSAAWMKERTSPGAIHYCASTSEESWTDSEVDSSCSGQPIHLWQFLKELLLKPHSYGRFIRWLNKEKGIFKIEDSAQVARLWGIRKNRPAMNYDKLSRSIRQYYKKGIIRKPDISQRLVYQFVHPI
In short: as §1

ELK1 = target: T3, ELK1 (Homo sapiens, UniProt P19419 1-428); conditions: protein: recombinant; tags: N-terminal GST; dsDNA, one strand shown
T3 sequence: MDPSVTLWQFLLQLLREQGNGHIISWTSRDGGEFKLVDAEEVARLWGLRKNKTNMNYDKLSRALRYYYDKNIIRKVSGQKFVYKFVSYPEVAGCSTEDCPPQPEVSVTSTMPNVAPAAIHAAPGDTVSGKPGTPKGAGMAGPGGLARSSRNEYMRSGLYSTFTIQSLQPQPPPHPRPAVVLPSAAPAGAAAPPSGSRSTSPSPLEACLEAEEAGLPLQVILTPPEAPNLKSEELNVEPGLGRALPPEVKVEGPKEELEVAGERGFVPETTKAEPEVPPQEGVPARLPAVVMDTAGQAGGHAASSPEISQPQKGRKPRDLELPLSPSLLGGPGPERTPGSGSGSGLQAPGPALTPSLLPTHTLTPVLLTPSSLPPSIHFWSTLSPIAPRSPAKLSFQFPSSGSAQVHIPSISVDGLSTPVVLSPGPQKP
In short: as §1

GABPA = target: T4, GABPA (Homo sapiens, UniProt Q06546 1-454); conditions: protein: recombinant; tags: N-terminal GST; dsDNA, one strand shown
T4 sequence: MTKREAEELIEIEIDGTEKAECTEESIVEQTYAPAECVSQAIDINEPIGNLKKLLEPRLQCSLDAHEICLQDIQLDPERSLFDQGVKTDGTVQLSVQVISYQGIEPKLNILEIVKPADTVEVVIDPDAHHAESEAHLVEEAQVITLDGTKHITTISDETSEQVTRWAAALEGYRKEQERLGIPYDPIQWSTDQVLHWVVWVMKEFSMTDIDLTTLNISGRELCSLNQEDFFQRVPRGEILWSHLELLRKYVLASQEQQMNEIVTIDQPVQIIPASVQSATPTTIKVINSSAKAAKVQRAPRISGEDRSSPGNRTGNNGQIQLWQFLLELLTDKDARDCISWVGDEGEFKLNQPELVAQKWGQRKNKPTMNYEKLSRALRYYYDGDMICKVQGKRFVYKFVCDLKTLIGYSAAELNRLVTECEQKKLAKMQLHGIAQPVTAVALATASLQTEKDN
In short: as §1

ETV3L = target: T5, ETV3L (Homo sapiens, UniProt Q6ZN32 1-361); conditions: protein: recombinant; tags: N-terminal GST; dsDNA, one strand shown
T5 sequence: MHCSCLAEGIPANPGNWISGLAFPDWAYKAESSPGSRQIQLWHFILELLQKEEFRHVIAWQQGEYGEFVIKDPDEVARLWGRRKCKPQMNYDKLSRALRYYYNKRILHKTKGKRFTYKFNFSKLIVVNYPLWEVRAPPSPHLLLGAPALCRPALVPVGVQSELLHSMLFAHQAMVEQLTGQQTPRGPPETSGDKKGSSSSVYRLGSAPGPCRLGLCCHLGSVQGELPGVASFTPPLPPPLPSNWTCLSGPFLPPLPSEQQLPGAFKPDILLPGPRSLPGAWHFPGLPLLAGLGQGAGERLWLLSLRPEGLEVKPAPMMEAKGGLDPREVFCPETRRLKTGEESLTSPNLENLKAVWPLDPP
In short: as §1

ELF3 = target: T6, ELF3 (Homo sapiens, UniProt P78545 1-371); conditions: protein: recombinant; tags: N-terminal GST; dsDNA, one strand shown
T6 sequence: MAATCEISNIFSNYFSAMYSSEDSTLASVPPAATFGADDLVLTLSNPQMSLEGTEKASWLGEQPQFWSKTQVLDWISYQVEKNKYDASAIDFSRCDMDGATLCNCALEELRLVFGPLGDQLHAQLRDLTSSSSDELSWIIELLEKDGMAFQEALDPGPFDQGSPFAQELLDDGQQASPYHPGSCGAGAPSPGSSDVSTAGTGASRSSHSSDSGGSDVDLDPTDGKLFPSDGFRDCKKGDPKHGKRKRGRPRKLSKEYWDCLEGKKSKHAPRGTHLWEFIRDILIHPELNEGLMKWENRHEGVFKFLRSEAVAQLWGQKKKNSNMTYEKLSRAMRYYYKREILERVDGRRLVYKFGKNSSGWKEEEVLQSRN
In short: as §1

CRX = CRX (Homo sapiens, UniProt O43186 1-299); conditions: protein: recombinant; tags: N-terminal GST; dsDNA, one strand shown
In short: as §1

ELF1 = ELF1 (Homo sapiens, UniProt P32519 1-619); conditions: protein: recombinant; tags: N-terminal GST; dsDNA, one strand shown
In short: as §1

ERG = target: T7, ERG (Homo sapiens, UniProt P11308 1-479); conditions: protein: recombinant; tags: N-terminal GST; dsDNA, one strand shown
T7 sequence: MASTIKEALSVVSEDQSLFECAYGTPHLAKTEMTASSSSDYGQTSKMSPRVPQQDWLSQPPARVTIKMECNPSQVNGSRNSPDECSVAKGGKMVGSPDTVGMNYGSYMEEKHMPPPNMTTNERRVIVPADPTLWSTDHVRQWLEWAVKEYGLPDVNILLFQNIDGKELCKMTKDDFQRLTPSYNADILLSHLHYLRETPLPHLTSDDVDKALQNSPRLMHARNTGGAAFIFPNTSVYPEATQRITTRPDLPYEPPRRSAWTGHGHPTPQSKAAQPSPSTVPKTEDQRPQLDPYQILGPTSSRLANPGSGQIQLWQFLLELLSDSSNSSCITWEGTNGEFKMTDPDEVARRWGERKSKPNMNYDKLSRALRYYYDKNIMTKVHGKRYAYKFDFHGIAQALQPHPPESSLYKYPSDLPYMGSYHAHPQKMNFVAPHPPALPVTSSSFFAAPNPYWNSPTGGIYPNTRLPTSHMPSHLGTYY
In short: as §1

SPI1 = SPI1 (Homo sapiens, UniProt P17947 1-270); conditions: protein: recombinant; tags: N-terminal GST; dsDNA, one strand shown
In short: as §1

ETV1 = ETV1 (Homo sapiens, UniProt P50549 1-477); conditions: protein: recombinant; tags: N-terminal GST; dsDNA, one strand shown
In short: as §1

Chain of CRX (O43186 whole entry): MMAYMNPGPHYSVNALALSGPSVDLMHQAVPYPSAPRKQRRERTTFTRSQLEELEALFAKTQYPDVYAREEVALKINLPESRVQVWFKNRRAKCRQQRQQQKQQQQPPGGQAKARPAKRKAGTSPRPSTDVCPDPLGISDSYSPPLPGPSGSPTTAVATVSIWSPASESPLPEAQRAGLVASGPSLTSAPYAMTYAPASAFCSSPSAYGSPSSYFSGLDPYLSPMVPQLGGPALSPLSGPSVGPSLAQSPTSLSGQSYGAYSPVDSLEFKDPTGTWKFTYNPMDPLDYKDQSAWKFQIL
Chain of HSF1 (Q00613 whole entry, the tested form may be a part): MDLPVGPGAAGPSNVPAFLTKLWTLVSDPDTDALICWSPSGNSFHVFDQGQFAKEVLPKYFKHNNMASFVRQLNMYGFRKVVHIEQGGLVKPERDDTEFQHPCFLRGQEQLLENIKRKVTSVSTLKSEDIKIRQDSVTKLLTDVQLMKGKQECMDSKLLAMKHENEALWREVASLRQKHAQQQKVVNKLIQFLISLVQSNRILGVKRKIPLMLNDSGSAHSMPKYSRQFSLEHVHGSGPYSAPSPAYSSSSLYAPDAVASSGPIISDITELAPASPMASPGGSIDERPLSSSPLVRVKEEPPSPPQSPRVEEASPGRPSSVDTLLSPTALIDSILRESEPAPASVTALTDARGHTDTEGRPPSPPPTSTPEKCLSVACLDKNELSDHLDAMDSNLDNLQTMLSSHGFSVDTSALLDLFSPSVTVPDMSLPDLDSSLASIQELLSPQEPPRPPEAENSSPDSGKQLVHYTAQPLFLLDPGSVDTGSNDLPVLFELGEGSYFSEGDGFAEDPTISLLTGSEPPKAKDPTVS
Chain of ELF1 (P32519 whole entry): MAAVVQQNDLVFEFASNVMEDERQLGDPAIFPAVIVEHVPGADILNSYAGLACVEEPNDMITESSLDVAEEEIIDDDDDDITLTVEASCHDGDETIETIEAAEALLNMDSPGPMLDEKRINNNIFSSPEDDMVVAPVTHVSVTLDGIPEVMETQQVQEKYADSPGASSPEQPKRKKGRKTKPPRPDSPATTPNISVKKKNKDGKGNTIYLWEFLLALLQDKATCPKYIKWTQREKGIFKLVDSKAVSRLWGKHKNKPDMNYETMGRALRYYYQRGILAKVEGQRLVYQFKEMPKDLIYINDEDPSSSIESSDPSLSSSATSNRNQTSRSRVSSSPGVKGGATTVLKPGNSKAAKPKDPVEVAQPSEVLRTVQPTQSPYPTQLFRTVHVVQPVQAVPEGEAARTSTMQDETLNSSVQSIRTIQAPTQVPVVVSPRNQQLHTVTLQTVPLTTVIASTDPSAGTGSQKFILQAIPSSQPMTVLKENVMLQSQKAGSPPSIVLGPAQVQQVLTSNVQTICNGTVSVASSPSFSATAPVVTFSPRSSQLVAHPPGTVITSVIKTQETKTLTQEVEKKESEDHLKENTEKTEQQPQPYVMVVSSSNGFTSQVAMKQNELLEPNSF
Chain of ETV1 (P50549 whole entry): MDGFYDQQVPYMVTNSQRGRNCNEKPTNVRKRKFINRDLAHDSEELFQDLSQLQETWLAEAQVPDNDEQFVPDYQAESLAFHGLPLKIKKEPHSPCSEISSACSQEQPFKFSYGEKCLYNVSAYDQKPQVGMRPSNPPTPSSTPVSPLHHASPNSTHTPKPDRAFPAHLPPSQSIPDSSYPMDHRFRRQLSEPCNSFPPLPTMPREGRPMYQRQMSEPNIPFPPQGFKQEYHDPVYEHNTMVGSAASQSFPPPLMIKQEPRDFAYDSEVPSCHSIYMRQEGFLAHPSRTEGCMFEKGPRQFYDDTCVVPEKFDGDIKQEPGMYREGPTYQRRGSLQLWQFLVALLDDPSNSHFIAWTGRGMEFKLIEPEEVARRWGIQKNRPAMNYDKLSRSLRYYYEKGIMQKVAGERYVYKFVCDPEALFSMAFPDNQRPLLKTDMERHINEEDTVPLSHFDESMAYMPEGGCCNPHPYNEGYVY

## CGTCGA
HSF1
  binding signal: 1.06 fold enrichment (6-mer frequency, TF over GST control)
ETV2
  binding signal: 1.01 fold enrichment (6-mer frequency, TF over GST control)
SPDEF
  binding signal: 1.02 fold enrichment (6-mer frequency, TF over GST control)

## TCGAGT
ELK1
  binding signal: 1.01 fold enrichment (6-mer frequency, TF over GST control)
GABPA
  binding signal: 1 fold enrichment (6-mer frequency, TF over GST control)
HSF1
  binding signal: 1.41 fold enrichment (6-mer frequency, TF over GST control)
ETV3L
  binding signal: 1.06 fold enrichment (6-mer frequency, TF over GST control)

## GGTTAA
HSF1
  binding signal: 1.02 fold enrichment (6-mer frequency, TF over GST control)
ELF3
  binding signal: 1.03 fold enrichment (6-mer frequency, TF over GST control)
CRX
  binding signal: 1.31 fold enrichment (6-mer frequency, TF over GST control)

## TCAAGA
HSF1
  binding signal: 1.12 fold enrichment (6-mer frequency, TF over GST control)
CRX
  binding signal: 1.03 fold enrichment (6-mer frequency, TF over GST control)

## AGATCA
HSF1
  binding signal: 1.21 fold enrichment (6-mer frequency, TF over GST control)
ETV2
  binding signal: 1.03 fold enrichment (6-mer frequency, TF over GST control)
CRX
  binding signal: 1.31 fold enrichment (6-mer frequency, TF over GST control)

## CGAGAT
HSF1
  binding signal: 1.52 fold enrichment (6-mer frequency, TF over GST control)
ETV2
  binding signal: 1.07 fold enrichment (6-mer frequency, TF over GST control)
CRX
  binding signal: 1.27 fold enrichment (6-mer frequency, TF over GST control)

## TCGAGA
HSF1
  binding signal: 2.36 fold enrichment (6-mer frequency, TF over GST control)
CRX
  binding signal: 1.01 fold enrichment (6-mer frequency, TF over GST control)

## TTAGAC
HSF1
  binding signal: 1.1 fold enrichment (6-mer frequency, TF over GST control)
CRX
  binding signal: 1.44 fold enrichment (6-mer frequency, TF over GST control)

## TCGTAA
HSF1
  binding signal: 1.12 fold enrichment (6-mer frequency, TF over GST control)
CRX
  binding signal: 1.15 fold enrichment (6-mer frequency, TF over GST control)

## CAGATA
HSF1
  binding signal: 1.12 fold enrichment (6-mer frequency, TF over GST control)
CRX
  binding signal: 1.17 fold enrichment (6-mer frequency, TF over GST control)

## CTAGAC
GABPA
  binding signal: 1.01 fold enrichment (6-mer frequency, TF over GST control)
ELF1
  binding signal: 1.09 fold enrichment (6-mer frequency, TF over GST control)

## GTGGAT
ERG
  binding signal: 1 fold enrichment (6-mer frequency, TF over GST control)
SPI1
  binding signal: 1.06 fold enrichment (6-mer frequency, TF over GST control)

## CAAAGA
ELF1
  binding signal: 1.01 fold enrichment (6-mer frequency, TF over GST control)
ETV1
  binding signal: 1.02 fold enrichment (6-mer frequency, TF over GST control)

## GGATTC
ETV3L
  binding signal: 1.02 fold enrichment (6-mer frequency, TF over GST control)

## AGGATT
ETV3L
  binding signal: 1.03 fold enrichment (6-mer frequency, TF over GST control)
